Most compounds without a hit are left out; they make up all but 2.8% or so of the library.
Shn3 3UTR inh: inhibitors of Schnurri-3 3'UTR reporter in osteoblasts. Clone20 osteoblast Shn3 3'UTR firefly luciferase, 24 h. inhibition, % at 12.5 µM. 360,000 tested, 0.52% active. AID 588674;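 active means mean inhibition of at least 75% with every replicate also reaching 75%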;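 further: 0% = median of neutral control wells and 100% = pilot-screen positive control compound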
HIF-2a block: HIF-2a inhibition; 786-0 RCC cells HIF-2a reporter, luciferase luminescence, overnight; inhibition, % at 18.8 µM; 360,000 tested, 0.72% active; AID 624352;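 active means inhibition of the luminescence signal of 40% or more relative to plate controls, in a single-dose primary screen at 18.75 µM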
KKLEB tox: CF airway cell cytotoxicity counter-screen; activity change (cytotoxicity), % at 5 µM; KKLEB CF airway cells viability, ATPlite luminescence, overnight; stronger effect = lower value; cells stimulated with P. aeruginosa culture filtrate; 360,000 tested, 0.36% active;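 active means corrected activity change at or below -50% at 5 µM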
Peg3 prom inh: reduces Peg3 promoter-driven luciferase expression in HeLa | AID 588405 | inhibition, % at 20 µM | 360,000 tested, 1.7% active | HeLa PEG-Prom luciferase reporter, luminescence, overnight;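 active means inhibition of at least 50% at 20 µM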
MITF TRPM1 inh: MITF TRPM1 promoter inhibition in SK-MEL-5 cells; SK-MEL-5 TRPM1 promoter luciferase, 24 h; inhibition, % at 12.5 µM; 330,000 tested, 0.83% active; AID 488899;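 active means mean inhibition across replicates of 60% or more, whatever share of single replicates reaches that level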
CF NFkB inh: cystic fibrosis NF-kB activation inhibition. KKLEB NF-kB-GFP reporter, PAF-induced, GFP fluorescence overnight. inhibition, % at 5 µM. 360,000 tested, 0.86% active. AID 588850;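 active means at least 50% inhibition at 5 µM, scaled per plate between neutral and stimulator controls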;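 further: PAF is a Pseudomonas aeruginosa culture filtrate used as stimulus; plate controls were PAF-stimulated DMSO wells for no effect and unstimulated DMSO wells for full effect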
Mdm2 MdmX conf: confirmation of inhibitors of human Mdm2/MdmX interaction, set 2 | shares compounds with HIF-2a block | SaOS-2 split-luciferase Mdm2/MdmX complementation, luminescence | inhibition, % at 8 µM | 740 tested, 99% active | AID 504601;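 active means mean inhibition of the luminescence signal across two replicates at or above 26 percent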
HIF-2a inh conf: confirmation of HIF-2a inhibitors; 1,800 tested, 56% active; inhibition, % at 18.8 µM; shares compounds with HIF-2a block; 786-0 RCC cells, HIF-2a luciferase reporter luminescence, overnight;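 active means mean inhibition across four replicates of at least 40 percent at the single tested concentration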
HIF-1a cs: HIF-1a inhibition counter-screen for HIF-2a hits. 1,800 tested, 72% active. shares compounds with HIF-2a block. inhibition, % at 18.8 µM. MiaPaCa-2 HIF-1a luciferase reporter, desferoxamine, overnight;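 active means mean inhibition of the reporter signal across four replicates at the single tested dose of 50% or more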
Numbers without * were called inactive; · = no result given.

SMILES	Shn3 3UTR inh	HIF-2a block	KKLEB tox	Peg3 prom inh	MITF TRPM1 inh	CF NFkB inh	HIF-2a inh conf	HIF-1a cs	others
O=C(Nc1ccccn1)c1ccc(C(=O)c2ccccc2)cc1	-57.2	-209.4	-18.4	-349.9	-85.6	9.2	·	·
O=C(OCC(=O)c1c[nH]c2ccccc12)c1cc(S(=O)(=O)N2CCOCC2)ccc1F	2.2	42.0*	-16.3	12.5	21.7	-2.1	16.2	72.3*
CC1CCN(CCC(=O)N/N=C/c2ccc([N+](=O)[O-])cc2)CC1	-4.1	12.9	-2.6	13.3	-3.6	-4.8	·	·
O=S(=O)(CC(CN1CCCCC1)N1CCCCC1)c1ccc2ccccc2c1 (stereo not given)	51.6	61.8*	-59.0*	108.6*	74.9*	96.6*	21.2	104.1*
O=C(Nc1ccc(Cl)cc1Cl)c1cccc(N2C(=O)C=CC2=O)c1	42.1	44.3*	1.5	108.4*	32.9	-0.5	80.0*	14.9
COc1ccc(CC(=O)N(Cc2ccccc2)c2cccc(C)c2)cc1OC	13.6	2.7	-6.4	6.4	-15.8	0.6	·	·
O=C(COC(=O)CCCOc1ccc(Cl)cc1Cl)NCc1ccc(F)cc1	28.8	52.3*	0.5	7.0	4.3	4.3	46.1*	40.5
CC(=O)Nc1ccc(N/C(N)=N/c2nc(C)cc(C)n2)cc1	-3.2	23.5	12.6	37.6	10.0	-15.0	·	·
Cc1ccc(Nc2c(-c3ccccn3)nc3ccc(C)cn23)cc1	95.4*	-42.4	-13.6	11.9	69.9*	13.2	·	·	Mdm2 MdmX conf=86.2*
O=C(CCS(=O)(=O)c1ccc(F)cc1)Nc1nc(-c2ccccn2)cs1	31.4	6.1	2.7	8.3	42.4	10.4	·	·
CCOC(=O)C1=C(CC)Nc2ccccc2N=C1NC(=O)c1cc(C)on1	-4.2	12.8	-16.0	7.4	9.5	6.8	·	·
CC(=O)c1cnc2nc(SCc3ccc(Cl)cc3)nn2c1C	22.3	-34.5	-5.0	-15.9	8.6	6.6	·	·
O=C(COC(=O)c1nc(Cl)c(Cl)c(Cl)c1Cl)NCc1ccccc1	0.0	69.6*	3.2	92.5*	49.6	30.6	17.7	-19.5
CCCOc1ccc(C(=O)C(CN2CCCC2)c2ccccc2)cc1 (stereo not given)	94.9*	85.5*	-61.0*	108.5*	77.4*	38.5	-17.7	103.9*
CN(C)CCn1c2c(c(SCC(=O)NCc3ccccc3)nc1=O)CCCC2	-0.1	13.1	13.0	-6.6	-0.4	-7.4	·	·
CCn1c2ccccc2c2cc(NC(=O)CSc3nnc(-c4ccc(OC)cc4)n3N)ccc21	-0.7	40.9*	-13.4	34.0	49.6	11.6	2.8	31.2
Cn1nnnc1Sc1ncnc2scc(-c3ccc(Br)cc3)c12	96.0*	93.5*	-92.1*	102.8*	94.1*	86.0*	99.6*	105.8*	Mdm2 MdmX conf=103.2*
Cc1nnc(SCC(=O)NC23CC4CC(CC(C4)C2)C3)n(N)c1=O	-17.6	68.1*	-17.6	-7.2	-11.5	-4.6	-5.5	-8.5
O=C1CC(c2cc(-c3ccccc3)no2)C1	-57.6	-228.3	6.0	-174.6	-71.2	12.5	·	·
COc1ccc(C(=O)Nc2nc(CC(=O)NCCc3ccccc3OC)cs2)cc1	-8.0	-99.5	-13.7	-49.5	-18.3	25.7	·	·
O=C(Nc1ccc2nc3n(c(=O)c2c1)CCCC3)c1cc([N+](=O)[O-])ccc1F	91.3*	47.8*	-22.5	111.0*	81.1*	47.5	24.9	105.0*	Mdm2 MdmX conf=103.0*
CCS(=O)(=O)c1ccc(OC)c(N=Nc2ccc(O)c3ncccc23)c1	40.2	16.0	6.8	-1.8	11.7	2.1	·	·
COC(=O)c1nn(C)c(=O)[nH]c1=O	-3.7	-5.2	1.7	-20.4	-14.7	1.2	·	·
CCCCCCCCCCOC(=O)Cn1c(COc2cccc(C)c2)[n+](C)c2ccccc21	59.1	-24.6	-28.4	45.8	46.8	24.3	·	·
Cc1ccc(C(C(=O)NCc2ccco2)N(C(=O)CNC(=O)c2cccs2)c2ccc(C)cc2)cc1 (stereo not given)	10.7	4.7	1.4	8.6	-8.8	-4.8	·	·
SMILES	Shn3 3UTR inh	HIF-2a block	KKLEB tox	Peg3 prom inh	MITF TRPM1 inh	CF NFkB inh	HIF-2a inh conf	HIF-1a cs	others
CCn1c(C)cc(C(=O)CN2C(=O)c3ccccc3S2(=O)=O)c1C	66.7	72.7*	12.2	80.0*	68.3*	17.8	87.8*	77.0*
CC(C)c1cccc(O)c(=O)c1	23.7	4.7	-3.8	47.7	·	17.3	·	·	Mdm2 MdmX conf=96.7*
COC(=O)COc1ccc(-c2nccc(-c3ccccn3)n2)cc1	24.8	70.9*	2.1	-50.5	22.0	-5.5	91.2*	63.6*
CC1=C(C)/C(=N\OS(=O)(=O)c2ccccc2)C=CC1=O	79.4	85.7*	4.0	105.5*	44.3	-11.8	·	·	Mdm2 MdmX conf=103.2*
COc1cc(C(CCN2CCCC2)c2c(OC)cc(OC)c3c(C)cc(=O)oc23)cc(OC)c1OC (stereo not given)	3.2	-2.2	-17.7	4.8	·	-0.5	·	·
CN(C)CCNC(=O)c1cccc(-c2cc(NC=O)c3ncc(-c4cccc(C(F)(F)F)c4)n3c2)c1	26.5	94.8*	-9.5	98.4*	·	1.2	9.0	106.0*
CC1(C)Cc2c(c(N3CCOCC3)nc3sc(C(N)=O)c(N)c23)CO1	8.6	30.2	-0.1	8.8	-40.9	18.6	·	·
CCCCOC(=O)C1=C(C)NC(=O)NC1c1ccc2c(c1)OCO2 (stereo not given)	-12.0	14.4	2.9	8.9	13.5	-6.4	·	·
CCc1cc(SC#N)cc(CC)c1NC(=O)CCl	9.0	49.2*	-29.9	47.3	38.6	38.6	34.8	-22.9
O=[N+]([O-])c1cc(S(=O)(=O)N2CCCCCC2)ccc1Cl	0.3	40.5*	-2.9	69.2*	37.9	-11.5	29.0	68.3*
O=C(Cc1ccc(Br)cc1)NNC(=O)c1cccs1	-18.8	-16.1	-0.8	-16.8	-3.4	-6.9	·	·
COc1ccc2[nH]c(C)c(CCNC(=S)Nc3cc(C)ccc3C)c2c1	57.9	1.1	-2.4	12.7	2.0	3.4	·	·
COc1ccc(Cl)cc1NC(=O)CN(C)C(=O)c1cc(C)oc1C	-5.5	-0.3	2.1	22.2	1.2	-8.3	·	·
Nc1nc(F)nc2c1ncn2[C@@H]1O[C@H](CO)[C@@H](O)[C@H]1O	95.7*	56.7*	-28.5	94.6*	92.8*	81.4*	55.4*	106.6*
